Laboratory results reported in article PMC5540273 (PLoS ONE, 2017).
Like-named read-outs stand apart in the source and are kept apart here.

Columns and labels:
LCK = details: concentration: 1 μM, replicates: in singlicate; n = 1
LIMK1 = details: concentration: 1 μM, replicates: in singlicate; n = 1
LIMK2 = details: concentration: 1 μM, replicates: in singlicate; n = 1
LKB1 = tested on: T1, LKB1; details: concentration: 1 μM, replicates: in singlicate; n = 1
T1 construct: gene STK11

LOK = tested on: T2, LOK; details: concentration: 1 μM, replicates: in singlicate; n = 1
T2 construct: gene STK10

LRRK2 = details: concentration: 1 μM, replicates: in singlicate; n = 1
LTK = details: n = 1
LYN = details: concentration: 1 μM, replicates: in singlicate; n = 1
LZK = tested on: T3, LZK; details: concentration: 1 μM, replicates: in singlicate; n = 1
T3 construct: gene MAP3K13

MAK = details: concentration: 1 μM, replicates: in singlicate; n = 1
[1] = concentration: 1 μM, replicates: in singlicate
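Note: KINOMEscan kinase panel screen.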

Compound	%Inh (LCK)	%Inh (LIMK1)	%Inh (LIMK2)	%Inh (LKB1)	%Inh (LOK)	%Inh (LRRK2)	%Inh (LTK; [1])	%Inh (LYN)	%Inh (LZK)	%Inh (MAK)	%Inh (LTK; 1 µM)
c1ccc(Oc2ccc(Nc3ccnc4cc(-c5ccc(CN6CCCCC6)o5)ccc34)cc2)nc1 [GW567143]	88%	0%	0%	6%	39%	35%	0%	6%	12%	4%	
Cc1ccc(-c2ccc3occ(-c4ccc(S(C)=O)cc4)c3c2)nn1 (stereo not drawn)	0%	0%	0%	0%	0%	0%	0%	1%	1%	0%	
N#CC1(c2cccc(C(=O)Nc3cccc(Oc4ccc5nc(NC(=O)C6CC6)sc5n4)c3)c2)CC1	99.3%	6%	0%	0%	95.9%	0%	0%	91.4%	0%	3%	
COc1cccc(CC(=O)N2CCc3cc(-c4cn(C)c5ncnc(N)c45)ccc32)c1 [GSK2608899]	34%	0%	35%	4%	98.5%	0%	36%	22%	0%	2%	
Cc1ccc(O)cc1Nc1ccnc2ccc(C(C)(C)C)cc12 [GW856805]	98.6%	0%	0%	33%	16%	67%	11%	69%	0%	23%	
CN(c1ccc(NC(=O)Nc2cccc(Cl)c2)cc1)c1ccnc(N)n1.Cl [GW830707]	7%	0%	0%	20%	97.8%	66%	12%	0%	0%	11%	
Cc1ccc(NC(=O)c2ccnc(N3CCCCC3)c2)cc1-c1ccc(C(=O)NCC2CC2)cc1 [GW775610]	29%	0%	0%	34%	79%	0%	15%	0%	0%	13%	
Cc1ccc(Nc2ccnc(Nc3ccc(C)c(F)c3)n2)cc1O.Cl [GW582868]	59%	0%	0%	0%	5%	57%	0%	22%	24%	17%	
Cn1cc(-c2ccc3c(c2)CCN3C(=O)Cc2cc(F)cc(F)c2F)c2c(N)ncnc21 [GSK2634140]	58%	0%	0%	0%	91.8%	0%	24%	0%	0%	23%	
COC(=O)Nc1nc2ccc(Oc3ccc(NC(=O)Nc4cc(C(F)(F)F)ccc4F)cc3)cc2[nH]1.Cl [GW654607]	99.3%	37%	16%	0%	99.1%	28%	63%	86%	0%	85%	
CC(C)NCC(Cc1ccccc1)NC(=O)c1cc(Br)c(-c2ccnc3[nH]ccc23)s1.Cl.Cl (stereo not drawn) [GSK1383281]	11%	0%	11%	0%	0%	0%	0%	0%	0%	34%	
Cc1cccc(Nc2nc(N[C@H]3CCCC[C@H]3N)ncc2C(N)=O)c1.Cl [GSK986310]	47%	15%	18%	0%	0%	21%	52%	34%	0%	27%	
O=C1NC(=O)C(c2ccccc2Cl)=C1Nc1cccc(Cl)c1 [SB-342409]	1%	20%	89%	0%	5%	2%	0%	0%	0%	12%	
CN(C)CCNS(=O)(=O)c1ccc(-c2ccnc3[nH]ccc23)cc1 [GSK977620]	23%	0%	0%	0%	0%	47%	4%	0%	0%	84%	
Nc1cccc(-c2ccc3c(N)n[nH]c3c2)c1 [GSK2193613]	9%	0%	12%	12%	0%	0%	0%	0%	0%	18%	
O=C(Nc1n[nH]c2cc(-c3cccs3)ccc12)C1CC1 [SB-731284]	0%	6%	0%	10%	17%	0%	0%	0%	0%	0%	
CCOc1nccc(-c2c(-c3ccc(F)cc3)ncn2C2CCNCC2)n1 [SB-249175]	82%	3%	11%	30%	0%	0%	4%	12%	3%	1%	
Nc1ncnc2scc(-c3ccc(NC(=O)Cc4cc(F)ccc4F)cc3)c12.O=C(O)C(F)(F)F [SB-731254-M]	54%	55%	96%	29%	81%	0%	71%	16%	0%	20%	
Cn1cc(-c2cnc(N)c3c(-c4ccc5c(c4)CCN5C(=O)Cc4ccccc4)csc23)cn1 [GSK2593074]	93.8%	49%	55%	0%	98.9%	3%		65%	0%	0%	0%
Cc1cccc(Nc2nc(NCCN)ncc2C(N)=O)c1 [GSK1292139]	15%	0%	0%	24%	0%	0%	26%	3%	0%	15%	
O=C(Nc1c(F)cccc1F)c1cc(C(=O)c2ccccc2F)c[nH]1 [GSK1326180]	8%	3%	0%	0%	28%	6%	0%	0%	0%	0%	
Cc1ccccc1CC(=O)N1CCc2cc(-c3cn(C)c4ncnc(N)c34)ccc21 [GSK2603346]	30%	0%	0%	0%	89%	21%	23%	0%	0%	1%	
Cc1ccc(C)c(NC(=O)Nc2ccc(C)c(-c3ccc(C(=O)Nc4ccncc4)cc3)c2)c1 [GSK1398473]	47%	25%	2%	0%	0%	0%	0%	17%	0%	65%	

Compound	%Inh (LCK)	%Inh (LIMK1)	%Inh (LIMK2)	%Inh (LKB1)	%Inh (LOK)	%Inh (LRRK2)	%Inh (LTK; [1])	%Inh (LYN)	%Inh (LZK)	%Inh (MAK)	%Inh (LTK; 1 µM)
COc1cc(Nc2nccc(N3CCC(NC(=O)Nc4ccc5c(c4)OCO5)C3)n2)cc(OC)c1OC (stereo not drawn) [GSK1379766]	32%	40%	13%	0%	0%	0%	74%	3%	24%	3%	
CCNc1nccc(-c2c(-c3ccc(F)cc3)ncn2C2CCN(C)CC2)n1	11%	0%	7%	0%	0%	0%	0%	0%	0%	0%	
Cl.Cl.NC(CNC(=O)c1cc(Br)c(-c2ccnc3[nH]ccc23)s1)c1ccccc1 (stereo not drawn) [GSK1322949]	3%	0%	0%	69%	0%	31%	0%	0%	7%	19%	
CN(c1ccc2c(c1)nc(NCc1ccccc1)n2C)c1ccnc(Nc2ccc(CS(C)(=O)=O)cc2)n1.Cl [GW811603]	59%	1%	0%	0%	99.5%	0%	37%	52%	0%	33%	
O=C(O)C(F)(F)F.O=c1[nH]ccc2nc(N[C@@H]3CCNC3)nc(Nc3ccc4c(c3)S(=O)(=O)CC4)c12 [GSK2181306]	40%	0%	0%	2%	97.2%	94.5%	29%	7%	6%	93.5%	
COc1ccc(NC(=O)c2ccoc2)cc1-c1ccc(C(=O)NCC2CC2)cc1 [GW810437]	0%	2%	0%	52%	28%	20%	16%	0%	19%	13%	
COc1ccc(C)c(Nc2ccnc(Nc3ccc(-c4cnc[nH]4)cc3)n2)c1.Cl [GW784041]	75%	31%	16%	0%	57%	0%	42%	30%	0%	0%	
COc1cccc2c(-c3ccncc3)c(-c3ccc(F)cc3)nn12 [GW468513]	23%	0%	0%	0%	0%	48%	28%	0%	0%	27%	
O=C(Nc1n[nH]c2nc(-c3ccccc3O)ccc12)C1CC1 [SB-711880]	37%	0%	0%	22%	77%	0%	0%	0%	20%	16%	
Cl.N#CCc1ccc(Nc2nccc(Nc3ccc(Oc4ccccc4)cc3)n2)cc1 [GW639905]	90.6%	25%	11%	0%	0%	58%	42%	62%	0%	20%	
CN1CCN(Cc2ccc(NC(=O)Nc3ccc(N(C)c4ccnc(Nc5ccc(CS(C)(=O)=O)cc5)n4)cc3)cc2)CC1.Cl [GW827654]	82%	27%	31%	17%	99.9%	0%	46%	70%	42%	34%	
CS(=O)(=O)c1cccc(CNc2nc(Nc3ccc4c(c3)CCC(=O)N4)ncc2C(F)(F)F)c1	0%	0%	0%	34%	0%	16%	0%	16%	0%	0%	
Fc1cc(Cl)ccc1Nc1ccnc2cc(-c3ccc(CN4CCOCC4)o3)ccc12 [GW560109]	97%	0%	0%	0%	62%	70%	57%	76%	0%	7%	
CCNC(=O)/C=C/c1n[nH]c2cc(Sc3ccccc3C(=O)NC)ccc12	11%	25%	11%	0%	27%	0%	0%	16%	14%	26%	
Cl.Cl.NCC(NC(=O)c1cc(-c2cccnc2)c(-c2ccnc3[nH]ccc23)s1)c1ccccc1 (stereo not drawn) [GSK1323434]	33%	0%	0%	22%	0%	0%	0%	0%	77%	21%	
Cc1cc(-c2ccnc(Nc3cccc(C#N)c3)n2)cc(C)c1O [GSK1440913]	18%	14%	42%	86%	17%	0%	0%	20%	0%	36%	
Nc1ncc(-c2ccc3nccc(-c4ccncc4)c3c2)cc1S(=O)(=O)N1CCCCC1 [GSK1693850]	24%	0%	22%	0%	7%	0%	6%	16%	0%	16%	
Cc1ccc(NC(=O)c2cccc(N3CCCCC3)c2)cc1-c1ccc(C(=O)NCC2CC2)cc1 [GSK1917008]	38%	8%	100%	0%	32%	22%	7%	0%	0%	24%	
CN(C)CCOc1ccc(-c2cc(-c3ccc(Cl)c(O)c3)c(-c3ccncc3)[nH]2)cc1.Cl.Cl [SB-684387]	86%	13%	11%	20%	84%	17%	0%	28%	41%	41%	
CSc1ccc(NC2=C(c3ccc(Cl)cc3)C(=O)NC2=O)cc1 [SB-317658]	0%	11%	1%	54%	29%	43%	27%	26%	0%	37%	
COc1cccc(NC(=O)NCCNc2ccnc(Nc3ccc(F)cc3)n2)c1 [GSK1379879]	6%	0%	18%	6%	0%	0%	0%	0%	11%	56%	
Cc1nn2c(=O)cc(N3CCO[C@H](C)C3)nc2n1Cc1cccc(Cl)c1Cl [GSK2373693]	13%	0%	0%	0%	0%	18%	27%	0%	0%	15%	
